Columns and labels:
Settings in all cases: concentration: 1 μM, replicates: in singlicate; n = 1
[1] = test system: CSNK2A2
[2] = test system: T1, CTK
T1 construct: gene MATK

[3] = test system: DAPK1
[4] = test system: DAPK2
[5] = test system: DAPK3
[6] = test system: T2, DCAMKL1
T2 construct: gene DCLK1

[7] = test system: T3, DCAMKL2
T3 construct: gene DCLK2

[8] = test system: T4, DCAMKL3
T4 construct: gene DCLK3

[9] = test system: DDR1
[10] = test system: DDR2
[11] = test system: T5, DLK
T5 construct: gene MAP3K12

[12] = test system: T6, DMPK2
T6 construct: gene CDC42BPG

[13] = test system: DMPK
[14] = test system: T7, DRAK1
T7 construct: gene STK17A

[15] = test system: T8, DRAK2
T8 construct: gene STK17B

[16] = test system: DYRK1A
[17] = test system: DYRK1B
[18] = test system: DYRK2
[19] = test system: EGFR
[20] = test system: EIF2AK1
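Further: KINOMEscan kinase panel screen.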

Structure (SMILES): Nc1ncnc2c1ncn2-c1cccc(F)c1 [SKF-97560]
- %Inh [1]: 0%
- %Inh [2]: 22%
- %Inh [3]: 0%
- %Inh [4]: 0%
- %Inh [5]: 8%
- %Inh [6]: 0%
- %Inh [7]: 11%
- %Inh [8]: 0%
- %Inh [9]: 18%
- %Inh [10]: 30%
- %Inh [11]: 19%
- %Inh [12]: 14%
- %Inh [13]: 0%
- %Inh [14]: 20%
- %Inh [15]: 0%
- %Inh [16]: 25%
- %Inh [17]: 13%
- %Inh [18]: 13%
- %Inh [19]: 9%
- %Inh [20]: 28%

Structure (SMILES): Cc1ccc(-c2ccc3c(ccc4sc5c(c43)NC[C@@H](C)N=C5N(C)C)n2)cn1
- %Inh [1]: 0%
- %Inh [2]: 8%
- %Inh [3]: 0%
- %Inh [4]: 0%
- %Inh [5]: 0%
- %Inh [6]: 9%
- %Inh [7]: 0%
- %Inh [8]: 0%
- %Inh [9]: 0%
- %Inh [10]: 0%
- %Inh [11]: 0%
- %Inh [12]: 0%
- %Inh [13]: 0%
- %Inh [14]: 0%
- %Inh [15]: 0%
- %Inh [16]: 0%
- %Inh [17]: 0%
- %Inh [18]: 0%
- %Inh [19]: 23%
- %Inh [20]: 7%

Structure (SMILES): CN1C(=O)C(Nc2cc(Cl)c(O)c(Cl)c2)=C(c2ccc(Cl)cc2)C1=O [SB-404321]
- %Inh [1]: 0%
- %Inh [2]: 52%
- %Inh [3]: 0%
- %Inh [4]: 0%
- %Inh [5]: 0%
- %Inh [6]: 0%
- %Inh [7]: 0%
- %Inh [8]: 0%
- %Inh [9]: 0%
- %Inh [10]: 10%
- %Inh [11]: 33%
- %Inh [12]: 0%
- %Inh [13]: 0%
- %Inh [14]: 0%
- %Inh [15]: 0%
- %Inh [16]: 0%
- %Inh [17]: 50%
- %Inh [18]: 0%
- %Inh [19]: 52%
- %Inh [20]: 0%

Structure (SMILES): O=C(Nc1n[nH]c2cc(-c3ccccc3F)ccc12)C1CC1 [SB-733371]
- %Inh [1]: 0%
- %Inh [2]: 3%
- %Inh [3]: 0%
- %Inh [4]: 0%
- %Inh [5]: 0%
- %Inh [6]: 16%
- %Inh [7]: 0%
- %Inh [8]: 0%
- %Inh [9]: 0%
- %Inh [10]: 6%
- %Inh [11]: 0%
- %Inh [12]: 0%
- %Inh [13]: 0%
- %Inh [14]: 0%
- %Inh [15]: 0%
- %Inh [16]: 4%
- %Inh [17]: 0%
- %Inh [18]: 3%
- %Inh [19]: 0%
- %Inh [20]: 0%

Structure (SMILES): COc1cc2ncn(-c3cc(OCCCc4ccccc4)c(C(N)=O)s3)c2cc1OC [GSK205189]
- %Inh [1]: 3%
- %Inh [2]: 0%
- %Inh [3]: 0%
- %Inh [4]: 26%
- %Inh [5]: 0%
- %Inh [6]: 0%
- %Inh [7]: 17%
- %Inh [8]: 1%
- %Inh [9]: 2%
- %Inh [10]: 3%
- %Inh [11]: 0%
- %Inh [12]: 0%
- %Inh [13]: 0%
- %Inh [14]: 0%
- %Inh [15]: 0%
- %Inh [16]: 7%
- %Inh [17]: 0%
- %Inh [18]: 0%
- %Inh [19]: 15%
- %Inh [20]: 1%

Structure (SMILES): COc1cccc(C2=C(Nc3cccc(C(=O)O)c3)C(=O)NC2=O)c1 [SB-390770]
- %Inh [1]: 19%
- %Inh [2]: 0%
- %Inh [3]: 6%
- %Inh [4]: 0%
- %Inh [5]: 0%
- %Inh [6]: 12%
- %Inh [7]: 0%
- %Inh [8]: 13%
- %Inh [9]: 0%
- %Inh [10]: 6%
- %Inh [11]: 0%
- %Inh [12]: 4%
- %Inh [13]: 0%
- %Inh [14]: 0%
- %Inh [15]: 0%
- %Inh [16]: 14%
- %Inh [17]: 0%
- %Inh [18]: 0%
- %Inh [19]: 12%
- %Inh [20]: 0%

Structure (SMILES): COC(=O)c1c(-c2ccccc2)c2cc(C)ccc2c(=O)n1Cc1ccccc1
- %Inh [1]: 0%
- %Inh [2]: 0%
- %Inh [3]: 1%
- %Inh [4]: 0%
- %Inh [5]: 0%
- %Inh [6]: 0%
- %Inh [7]: 6%
- %Inh [8]: 0%
- %Inh [9]: 60%
- %Inh [10]: 33%
- %Inh [11]: 0%
- %Inh [12]: 0%
- %Inh [13]: 0%
- %Inh [14]: 0%
- %Inh [15]: 0%
- %Inh [16]: 0%
- %Inh [17]: 6%
- %Inh [18]: 0%
- %Inh [19]: 0%
- %Inh [20]: 0%

Structure (SMILES): CCS(=O)c1ccc(-c2coc3ccc(-c4nnc(C)o4)cc23)cc1 (centres unmarked)
- %Inh [1]: 31%
- %Inh [2]: 0%
- %Inh [3]: 14%
- %Inh [4]: 0%
- %Inh [5]: 0%
- %Inh [6]: 36%
- %Inh [7]: 0%
- %Inh [8]: 0%
- %Inh [9]: 0%
- %Inh [10]: 16%
- %Inh [11]: 30%
- %Inh [12]: 0%
- %Inh [13]: 6%
- %Inh [14]: 0%
- %Inh [15]: 0%
- %Inh [16]: 0%
- %Inh [17]: 7%
- %Inh [18]: 0%
- %Inh [19]: 5%
- %Inh [20]: 0%

Structure (SMILES): Cc1c(Cn2c(C)nn3c(=O)cc(N4CCO[C@H](C)C4)nc23)cccc1C(F)(F)F [GSK2373690]
- %Inh [1]: 0%
- %Inh [2]: 0%
- %Inh [3]: 0%
- %Inh [4]: 0%
- %Inh [5]: 8%
- %Inh [6]: 0%
- %Inh [7]: 17%
- %Inh [8]: 11%
- %Inh [9]: 15%
- %Inh [10]: 2%
- %Inh [11]: 0%
- %Inh [12]: 5%
- %Inh [13]: 23%
- %Inh [14]: 1%
- %Inh [15]: 1%
- %Inh [16]: 19%
- %Inh [17]: 20%
- %Inh [18]: 17%
- %Inh [19]: 10%
- %Inh [20]: 0%

Structure (SMILES): Cc1nn2c(=O)cc(N3CCOCC3)nc2n1Cc1cccc(Cl)c1Cl [GSK2342769]
- %Inh [1]: 5%
- %Inh [2]: 0%
- %Inh [3]: 27%
- %Inh [4]: 21%
- %Inh [5]: 64%
- %Inh [6]: 0%
- %Inh [7]: 0%
- %Inh [8]: 7%
- %Inh [9]: 25%
- %Inh [10]: 0%
- %Inh [11]: 12%
- %Inh [12]: 0%
- %Inh [13]: 0%
- %Inh [14]: 0%
- %Inh [15]: 0%
- %Inh [16]: 26%
- %Inh [17]: 29%
- %Inh [18]: 0%
- %Inh [19]: 25%
- %Inh [20]: 0%
